Results filed as inconclusive are left out. Where a call stands in place of a potency, no number is given. Active and inactive are the calls of the source. Calls follow the shape of the dose curve; as a rule, active = well fitted curve in the direction sought with a large enough effect; inconclusive = small, poorly fitted or top-dose-only effect, or another doubt; inactive = no such curve, though single readings can be large; an effect the other way counts as inactive or inconclusive.

The target of assay [1] is Nuclear receptor subfamily 1 group I member 3 (Homo sapiens) (UniProt Q14994). As to the kind of experiment: Primary qHTS for antagonist of constitutive androstane receptor (CAR) against the NCATS DSHEA and TCM libraries (AID 1794836).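 Also: HepG2 cells stably expressing hCAR with CYP2B6 luciferase reporter stimulated by CITCO; series mostly up to about 40 µM.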 Put shortly: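 HepG2-CYP2B6-hCAR cells, attached 5 h, given compounds plus CITCO agonist […], incubated 24 h at 37 C. Luciferase luminescence read, multiplexed with CellTiter-Fluor viability (Ex/Em 405/540 nm).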

Assay [2] addresses Glutathione peroxidase 1 (Homo sapiens) (UniProt P07203). As to the kind of experiment: Primary qHTS Assay for Inhibitors of Recombinant Selenoprotein Glutathione Peroxidase 1 (GPX1) (AID 1845191). Also: nearly all actives have a fitted effect of over 65% in size. The following applies: outcome: dose series up to 48.8 µM. The method, boiled down:
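GR-coupled readout: NADPH consumption tracked by fluorescence, ex 340/em 450 nm, at t=0 and after 15 min at RT. Final mix 10 nM GPX1, 1 mM GSH, 0.5 mM CHP, 0.5 mM NADPH, 100 nM GR, 0.01% BSA, following 30 min enzyme–compound preincubation.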

The target in assay [3] is Phenylethanolamine N-methyltransferase (Homo sapiens) (UniProt P11086). As to the kind of experiment: Confirmatory Screen for Target Class Profiling of Small Molecule Inhibitors of Methyltransferases (AID 1745852). The following applies: MTase-Glo luminescence, SAH detection, recombinant enzyme; measured here: PNMT max response; stronger effect = lower value.
The target of assay [4] is Phospholipid hydroperoxide glutathione peroxidase GPX4 (Homo sapiens) (UniProt P36969). Briefly: Primary qHTS Assay for Inhibitors of Recombinant Selenoprotein Glutathione Peroxidase 4 (GPX4) (AID 1845192). Also: nearly all actives have a fitted effect of over 65% in size. Also: potency is read from the fitted curve at half-maximal effect. Put shortly:
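Steps: GPX4 plus compound, 30 min RT; add GR/GSH/NADPH master mix; start with cumene hydroperoxide; read 340/450 nm fluorescence at 0 and 15 min. Finals were 200 nM GPX4, 1 mM GSH, 0.5 mM CHP, 0.5 mM NADPH, 100 nM GR.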

Assay [5] concerns the target Luciferin 4-monooxygenase (Photinus pyralis) (UniProt P08659). As to the kind of experiment: Primary firefly luciferase (FLuc) qHTS assay for identification of artifact compounds. (AID 1845220). Also: nearly all actives have a fitted effect of over 60% in size. The following applies: outcome: dose series up to 54.1 µM. The method, boiled down:
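Enzymatic FLuc inhibition assay: compounds pre-exposed to luciferin/ATP (10 uM each) for 15 min, then purified P. pyralis enzyme at 10 nM added. Read-out: luminescence at 5 min.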

Assay [6] is described as follows: Primary fluorescence-based thiol-reactive (MSTI) qHTS assay for identification of artifact compounds. (AID 1845221).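 Also: series mostly up to about 54 µM; thiol-reactive compounds lower the probe fluorescence signal; nearly all actives have a fitted effect of over 65% in size.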 Put shortly:
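Probe: MSTI 4 uM, PBS pH 7.4, 2% DMSO. Incubation 1 h, RT, light-protected. Readout fluorescence 525/598 nm.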

For assay [7], the system named is Nanoluciferase (engineered Oplophorus gracilirostris luciferase). As to the kind of experiment: Primary Nanoluciferase (NLuc) qHTS assay for identification of artifact compounds. (AID 1845222).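 Also: NLuc secreted into diluted conditioned medium of S16 cells; series mostly up to about 54 µM.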 The method, boiled down: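 S16 cell supernatant NLuc, 1:55; cpds qHTS; 15 min RT dark; Nano-Glo substrate 1:100, 5 min; luminescence; Hill fit of % inhibition.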
A short description of assay [8]: Primary redox qHTS assay for identification of artifact compounds. (AID 1845223). Put shortly:
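Redox-cycling detection via DTT (250 uM final) oxidation coupled to Amplex Red (25 uM)/HRP (250 mU/mL) in HBSS. 15 min preincubation plus 30 min after DTT, room temperature. Ex/Em 525/598 nm; 4-parameter Hill fit against DMSO and 10 uM DA3003.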

Assay [9] can be described thus: Viability counterscreen for antagonist of constitutive androstane receptor (CAR) against the NCATS DSHEA and TCM libraries (AID 1794837).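 Also: compound exposure lasted 24 h before viability reading.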 The method, boiled down:
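Cell viability, CellTiter-Fluor, Ex/Em 405/540 nm, 1 h at 37C. HepG2-CYP2B6-hCAR, 2,500 cells/well; cpds + CITCO 48 uM final (antagonist mode), 24 h, 37C/5% CO2.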

A short description of assay [10]: Viability counterscreen for agonist of constitutive androstane receptor (CAR) against the NCATS DSHEA and TCM libraries (AID 1794838). Put shortly: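 Viability by CellTiter-Fluor fluorescence, 405/540 nm, after 1 h at 37C. HepG2-CYP2B6-hCAR cells were exposed 24 h to test substances in presence of 0.75 uM PK11195 (final).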
The target in assay [11] is Nuclear receptor subfamily 1 group I member 3 (Homo sapiens) (UniProt Q14994). Briefly: Primary qHTS for agonist of constitutive androstane receptor (CAR) against the NCATS DSHEA and TCM libraries (AID 1794839).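 Also: HepG2 cells expressing human CAR with a CYP2B6 reporter plus PK11195 antagonist.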 Put shortly:
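Luminescence from ONE-Glo luciferase was the agonist read-out in HepG2-CYP2B6-hCAR cells exposed 24 h to test substances. Wells also held the CAR antagonist PK11195 at 0.75 µM final. Viability was by CellTiter-Fluor fluorescence.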

Assay [12] is described as follows: HepG2 viability counterscreen (readout 2: ATP content) against the NCATS DSHEA and TCM libraries (AID 1794840). The method, boiled down: (§1)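 1,000 HepG2 cells/well, 4 h attach; compounds ~24 h, 37C/5% CO2. Readout 1: GF-AFC 25 uM final, 30 min, fluorescence 380/510 nm. Readout 2: CellTiter-Glo, 30 min RT, luminescence.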
A short description of assay [13]: HepG2 viability counterscreen (readout 1: protease activity) against the NCATS DSHEA and TCM libraries (AID 1794841).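 Also: cells exposed to compounds for about 24 h before the protease read.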 Put shortly: as §1
Assay [14] can be described thus: NCATS anti-infectives library activity on HEK293 viability as a counter-qHTS vs the C. elegans viability qHTS (AID 1745854).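 Also: HEK293 cells exposed to compounds for 24 hr before the viability read.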 Put shortly: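 Counter-screen for cytotoxicity: HEK293, 24 hr, 37C, compounds up to 41.7 uM final (a dilution series, 1:5). Readout CellTiter-Glo luminescence, 10 min RT. Digitonin control, 83.3 uM final.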

Chain of Glutathione peroxidase 1 (Homo sapiens) (P07203 whole entry, looked up): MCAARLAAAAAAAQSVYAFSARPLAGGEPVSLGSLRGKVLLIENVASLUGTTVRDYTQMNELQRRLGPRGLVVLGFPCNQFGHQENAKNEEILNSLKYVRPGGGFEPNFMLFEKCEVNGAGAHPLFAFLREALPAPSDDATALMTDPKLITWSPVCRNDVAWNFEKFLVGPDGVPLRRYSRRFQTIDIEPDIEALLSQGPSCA
Chain of Phospholipid hydroperoxide glutathione peroxidase GPX4 (Homo sapiens) (P36969 whole entry, looked up): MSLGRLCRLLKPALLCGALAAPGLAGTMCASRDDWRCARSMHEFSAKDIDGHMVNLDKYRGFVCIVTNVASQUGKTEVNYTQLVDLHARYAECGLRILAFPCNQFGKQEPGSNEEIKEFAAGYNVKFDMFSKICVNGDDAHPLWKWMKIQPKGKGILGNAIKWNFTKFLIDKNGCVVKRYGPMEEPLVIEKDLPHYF
Chain of Nuclear receptor subfamily 1 group I member 3 (Homo sapiens) (Q14994 whole entry, looked up): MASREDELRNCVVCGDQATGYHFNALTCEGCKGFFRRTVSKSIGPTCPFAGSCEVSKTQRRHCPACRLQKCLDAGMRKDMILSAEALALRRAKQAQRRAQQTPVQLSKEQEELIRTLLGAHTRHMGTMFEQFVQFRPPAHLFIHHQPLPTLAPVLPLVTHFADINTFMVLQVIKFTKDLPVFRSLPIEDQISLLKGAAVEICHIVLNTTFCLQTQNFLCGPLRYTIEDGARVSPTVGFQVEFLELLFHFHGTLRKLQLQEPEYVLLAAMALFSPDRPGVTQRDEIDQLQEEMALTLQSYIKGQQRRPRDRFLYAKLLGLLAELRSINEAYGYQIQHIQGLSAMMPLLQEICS
Chain of Phenylethanolamine N-methyltransferase (Homo sapiens) (P11086 whole entry, looked up): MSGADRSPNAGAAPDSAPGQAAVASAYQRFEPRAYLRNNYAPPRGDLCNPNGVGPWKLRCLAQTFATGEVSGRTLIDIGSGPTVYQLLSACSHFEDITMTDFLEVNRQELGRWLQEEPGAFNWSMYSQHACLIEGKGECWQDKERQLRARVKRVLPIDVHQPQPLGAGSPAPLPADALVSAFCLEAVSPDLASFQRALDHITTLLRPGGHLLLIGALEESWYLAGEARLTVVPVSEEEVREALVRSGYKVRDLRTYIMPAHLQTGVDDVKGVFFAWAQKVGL

On to `OC[C@H]1O[C@@H](OCCc2ccc(O)cc2)[C@H](O)[C@@H](O)[C@H]1O`, for which, in assay [1], the outcome was “inactive”.

Take `Cc1cccc(Cc2cnc[nH]2)c1C`: in [2], the outcome is “inactive”.

Regarding `C=CCN1CC[C@]23CCCC[C@H]2[C@H]1Cc1ccc(O)cc13`, the activity in assay [3] was determined as 2.6%. The outcome in [2] was “inactive”. The Potency entry in assay [4] was “inactive”.

With `Oc1ccc(/C=C/c2cc(O)cc(O)c2)cc1`, the outcome in assay [1] is “inactive”.

For the compound `CCN(CC)Cc1nccn1-c1ccc([N+](=O)[O-])cc1C(=O)c1ccccc1Cl`, in assay [2], the outcome is “inactive”.

Turning to `CCC(=O)C(CCN(C)C)(c1ccccc1)c1ccccc1`, in assay [2], the outcome was “inactive”.

On to `Cc1nnc2n1-c1sc(CCc3ccc(CC(C)C)cc3)cc1C(c1ccccc1Cl)=NC2C` (stereo not given), for which the activity in assay [3] is -8.97%. Moreover, the outcome in [2], in assay [5], in [6], in assay [7] and in assay [8] was “inactive” throughout. For the same compound, the Potency in assay [4] was 25.5 µM (active).

As for `Cc1ccc(N=CN(C)C=Nc2ccc(C)cc2C)c(C)c1`, the outcome in [2] is “inactive”.

Turning to `Oc1ccc([C@H]2CNCc3c2ccc(O)c3O)cc1O`, in assay [2], the outcome was “inactive”.

Turning to `CC#C[C@]1(O)CC[C@H]2[C@@H]3C[C@H](C)C4=CC(=O)CC[C@]4(C)[C@H]3CC[C@@]21C`, the outcome in assay [2] was “inactive”.

`C/C=C/c1ccc(OC)cc1`: the outcome in [1] was “inactive”.

Consider `C[C@]12CC[C@H](O)CC1=CC[C@@H]1[C@@H]2CC[C@]2(C)C(=O)CC[C@@H]12`, for which the outcome in [1], in [9], in assay [10], in assay [11], in [12] and in assay [13] was “inactive” throughout. Besides, the outcome in assay [2], in assay [5], in assay [6], in [7] and in [8] was “inactive” in each case. Moreover, in [4], the Potency result is “inactive”.

Take `CC1COC2(c3ccccc3Cl)c3cc(Cl)ccc3NC(=O)CN12` (stereo not given): the outcome in [2] is “inactive”.

Regarding `c1ccc2c(c1)Sc1ccccc1N2CC1CN2CCC1CC2` (stereo not given), the outcome in assay [2] is “inactive”.

Take `C[C@@H]1CC[C@H]2[C@@H](C)C(=O)O[C@@H]3O[C@@]4(C)CC[C@@H]1[C@]32OO4`: the outcome in assay [14] and in assay [2] was “inactive” throughout. Moreover, in [4], the Potency entry was “inactive”.

With `COP(=S)(OC)Oc1ccc(S(N)(=O)=O)cc1`, the outcome in assay [2] is “inactive”.

For `CN1C2CCC(C)(C)C1CC(OC(=O)C(O)(c1cccs1)c1cccs1)C2` (stereo not given), the outcome in [2] is “inactive”.

Turning to `N#Cc1nn(-c2c(Cl)cc(C(F)(F)F)cc2Cl)c(N)c1S(=O)C(F)(F)F` (stereo not given), the outcome in assay [2] is “inactive”.

As to `Cc1nnc2n1-c1sc(CCC(=O)N3CCOCC3)cc1C(c1ccccc1Cl)=NC2`, the outcome in [2] was “inactive”.

As for `NC(=O)OCCCc1ccccc1`, in assay [2], the outcome was “inactive”.

Consider `O=C(CCCN1CCC(n2c(=O)[nH]c3ccccc32)CC1)c1ccc(F)cc1`, for which, in assay [2], the outcome was “inactive”.

Take `Nc1nc2ncc(CNc3ccc(C(=O)N[C@@H](CCC(=O)O)C(=O)O)cc3)nc2c(=O)[nH]1`: in assay [1], the outcome was “inactive”.

As to `C#C[C@]1(O)C=C[C@H]2[C@@H]3CCC4=CC(=O)CC[C@@H]4[C@H]3CC[C@@]21CC`, the outcome in [2] was “inactive”.

With `CC(C)[N+](C)(CCC(C(N)=O)(c1ccccc1)c1ccccc1)C(C)C`, in assay [2], the outcome was “inactive”.

Source of the values: PubChem BioAssay (NCATS).
